Out of some 48,000 compounds screened, about 13,000 (27%) showed an effect of 50% or more. This is one part of the list.
What follows are compounds tested on Wolbachia pipientis (assay: Anti-Wolbachia Cell-Based Screen). Details: 5 µM.
Format: functional
Parameters: scale not given: in the data most compounds retested in dose-response had high values
With `O=C(Cc1ccccc1)N1CCC2(CC1)CN(c1ncccn1)CCO2` the “Percent Effect” value was -17.85%.
`CCS(=O)(=O)N1CCN(C(=O)c2ccc(Cn3cc(Br)cn3)cc2)CC1` was tested, and the “Percent Effect” value was -241.9%.
For `Cc1noc(C)c1C(=O)N1CC[C@H]2C[C@@H](c3nccs3)O[C@@H]2C1`, the “Percent Effect” value was -4.112%.
`N#Cc1ccc(NCC(=O)Nc2ccn(Cc3cccnc3)n2)cc1` was tested, and the “Percent Effect” value was 0.1964%.
With `COc1ccc(OC)c(CN(C(=O)c2ccc(C)[nH]c2=O)C2CC2)c1` the “Percent Effect” value was -3.072%.
In the case of `O=C(O)C(F)(F)F.c1csc(CN2Cc3nccn3CC(Cn3cncn3)C2)c1` (centres undefined), the “Percent Effect” value is reported as 90.09%.
With `CCc1nc(C2CCCN(C(=O)c3ccc4[nH]cnc4c3)C2)no1` (centres undefined) the “Percent Effect” value was 87.55%.
`Cc1ccc2c(n1)N(CCn1cccn1)CCN(C(=O)CC1CC1)C2.O=C(O)C(F)(F)F` was tested, and the “Percent Effect” value was 5.383%.
`Cc1nc(CNCC2CCCN2c2cccnn2)oc1C` (centres undefined) was tested, and the “Percent Effect” value was -10.17%.
With `COc1ccc(N2CCN(Cc3nc(CSC)no3)C(C)C2=O)cc1` (centres undefined) the “Percent Effect” value was 106.8%.
For `CCC(C(=O)NC1(CN2CCOCC2)CCCC1)n1cccn1` (centres undefined), the “Percent Effect” value was -7.135%.
`N#CCCN(c1ccccc1)S(=O)(=O)CC1CCCCO1` (centres undefined) was tested, and the “Percent Effect” value was -2.973%.
With `O=C(Nc1ccccc1)C1CN(Cc2cccs2)CC12CCOCC2` (centres undefined) the “Percent Effect” value was 0.5273%.
In the case of `CN(C)C(=O)c1nc(CN2C(=O)OC[C@@H]2c2ccccc2)no1`, the “Percent Effect” value is reported as 1.255%.
With `O=C1Nc2ccccc2NC12CCN(Cc1nnc(C3CC3)o1)CC2` the “Percent Effect” value was 10.49%.
`Cc1noc(C)c1CN1CCc2ncc(CN3CCCC3)n2CC1.O=C(O)C(F)(F)F.O=C(O)C(F)(F)F` was tested, and the “Percent Effect” value was -7.49%.
With `COc1ccc(NC(=O)C2CC2)cc1OCc1cccnc1` the “Percent Effect” value was -2.646%.
In the case of `O=C(C1CCC1)N1C[C@@H]2CN(Cc3ccncc3)C(=O)[C@@H]2C1.O=C(O)C(F)(F)F`, the “Percent Effect” value is reported as 108.5%.
In the case of `CN(Cc1ccccn1)c1nccc(N2CCN[C@H]3CS(=O)(=O)C[C@H]32)n1`, the “Percent Effect” value is reported as -6.376%.
For `Cc1cccc(N2CCCC3(C2)CN(S(C)(=O)=O)CCO3)c1` (centres undefined), the “Percent Effect” value was -0.08325%.
In the case of `COc1ccc2cc(C3CN(C(=O)COC(C)C)CCO3)ccc2c1` (centres undefined), the “Percent Effect” value is reported as -0.3239%.
`O=C(C1CCCC1)N1CC2(CCN(C3COC3)CC2)Cc2ccccc21` was tested, and the “Percent Effect” value was 95.07%.
`CC(C)n1cnnc1CN(C)Cc1cnc(-c2ccccn2)nc1` was tested, and the “Percent Effect” value was 11.81%.
For `COCc1noc(CCNc2nc(CC3CC3)nc3c2CCNCC3)n1`, the “Percent Effect” value was -2.883%.
With `Cc1ccc2c(c1)C1(CCNCC1)CC2N1CCOCC1` (centres undefined) the “Percent Effect” value was 0.9204%.
For `NC(=O)CN1C(=O)CO[C@H]2CN(Cc3ccccc3)C[C@H]21`, the “Percent Effect” value was -7.855%.
For `Cc1n[nH]c(C)c1CCNC(=O)Nc1ccc2c(c1)COC2`, the “Percent Effect” value was -11.47%.
For `CN(C)Cc1nc(-n2cnc(C(=O)NCC3CC3)c2)n2ccccc12`, the “Percent Effect” value was 123.3%.
For `COc1ccc2c(ccn2CCC(=O)Nc2n[nH]c(C(C)C)n2)c1`, the “Percent Effect” value was 80.39%.
With `Cc1noc(C)c1CNC(=O)C(C)Oc1ccccc1F` (centres undefined) the “Percent Effect” value was -0.2471%.
`COc1ncccc1C1CC(=O)NCc2nc3ccccn3c21` (centres undefined) was tested, and the “Percent Effect” value was -11.47%.
In the case of `Cn1c(=O)oc2ccc(NC(=O)N3CCOCC3)cc21`, the “Percent Effect” value is reported as 0.8661%.
For `CC(C)[C@H]1COC(=O)N1CC(=O)N1CCN(C(=O)c2ccco2)CC1`, the “Percent Effect” value was 1.132%.
With `CN(C)C(=O)[C@H]1C[C@@H]2CN(c3ncccn3)C[C@H]1O2` the “Percent Effect” value was 10.85%.
In the case of `CCn1ncc2c1C(COC)N(C(=O)CCc1ccccc1)CC2.O=C(O)C(F)(F)F` (centres undefined), the “Percent Effect” value is reported as 87.3%.
With `COc1ccncc1NCc1ccsc1` the “Percent Effect” value was 15.23%.
In the case of `COCCC(=O)N1C[C@H]2CCC[C@@]2(COC)C1`, the “Percent Effect” value is reported as 114%.
`CC(=O)N1CCCN(C(=O)NC(C)c2csc3ccccc23)CC1` (centres undefined) was tested, and the “Percent Effect” value was -8.175%.
In the case of `CC(C)(C)c1csc(C2CCCCN2C(=O)CCn2cncn2)n1` (centres undefined), the “Percent Effect” value is reported as -13.47%.
For `Cc1ncnc2c1CCN(C(=O)c1cccnc1)CC2`, the “Percent Effect” value was -9.06%.
For `Cc1nc(C)n(CC2CCCN2Cc2cn3c(C)cccc3n2)n1` (centres undefined), the “Percent Effect” value was -8.673%.
With `COc1cccc(-n2c(C)cc(C(=O)NS(C)(=O)=O)c2C)c1` the “Percent Effect” value was -4.667%.
`CN(Cc1ccccc1)C1COC2(CCN(Cc3nccs3)CC2)C1.O=C(O)C(F)(F)F` (centres undefined) was tested, and the “Percent Effect” value was 20.92%.
With `Cc1cc(C)n(CC2CCCN2CC(=O)N(C)C)n1` (centres undefined) the “Percent Effect” value was -0.9617%.
`Cc1nc(N2CCCC(OCc3ccccn3)C2)c2c(C)noc2n1` (centres undefined) was tested, and the “Percent Effect” value was 99.09%.
With `CCN1CCN(C(=O)c2nc(C)n(-c3ccccc3Cl)n2)CC1` the “Percent Effect” value was 7.919%.
With `COc1ncccc1CN1CCC2(CC1)CC(OCC1CC1)CO2.O=C(O)C(F)(F)F` (centres undefined) the “Percent Effect” value was 103.5%.
`N#CCCN(Cc1ccco1)C(=O)CN1CCCC1c1cccs1` (centres undefined) was tested, and the “Percent Effect” value was -7.66%.
For `O=C(Nc1cc(C(F)(F)F)c[nH]c1=O)C1CCCNC1` (centres undefined), the “Percent Effect” value was 107.9%.

Reference: ChEMBL document CHEMBL3988442, “University of Dundee, Small-Polar-MMV Screening Library” (2021)
